Source: PubChem
SW480 rereplic: A quantitative high throughput screen for small molecules that induce DNA re-replication in SW480 colon adenocarcinoma cells; 340,000 compounds, 1.8% hits; Potency, µM (doses to about 46.1 µM), inactives show at the highest dose re-replication activation, actives largely listed as activators; AID 624297, 2012; SW480 DNA re-replication, Hoechst DNA content imaging, 48 h; also: potency is read from the fitted curve at half-maximal effect; % of control where 0% means no effect; nearly all actives have a fitted effect of over 55% in size
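Quantitative HTS format with DMSO vehicle controls; 48 hr drug incubation at 37 C, then 40 min Hoechst staining and scanning imager measurement at 405 nm excitation.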
KB-3-1 cytotox: qHTS assay for MDR1-selective chemotherapeutics: Primary screen using the parental adenocarcinoma cell KB-3-1 | KB-3-1 viability, CellTiter-Glo ATP luminescence, 72 h | Potency, µM (titrated, usually from 46.1 µM), actives largely listed as cytotoxic | 400,000 compounds, 1.4% hits | AID 1347075, 2019; also: potency is read from the fitted curve at half-maximal effect; % is scaled to controls: 0 for no effect and ±100 for the full control effect; nearly all actives have a fitted effect of over 60% in size
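Luminescent ATP read-out (CellTiter-Glo) measures survival of drug-naive KB-3-1 cells after 72 h compound exposure at 37 °C. Titration series was screened from lowest to highest concentration, with DMSO vehicle plates as background controls.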
KB-V1 cytotox: qHTS assay for MDR1-selective chemotherapeutics: Primary screen using the drug-selected MDR subline cells KB-V1; KB-V1 MDR cells viability, CellTiter-Glo, 72 h; 400,000 compounds, 3.4% hits; Potency, µM (top dose mostly 46.1 µM), actives largely listed as cytotoxic; AID 1347076, 2019; also: potency is read from the fitted curve at half-maximal effect; % is scaled to controls: 0 for no effect and ±100 for the full control effect; nearly all actives have a fitted effect of over 60% in size
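Potencies derive from concentration-effect curves fitted to normalized luminescence (CellTiter-Glo) of KB-V1 cells treated for 72 h at 37 degrees C in phenol-red-free DMEM containing 10% FBS.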
ASM inhibitor: Inhibitors of Secretory Acid Sphingomyelinase (S-ASM): qHTS; AID 504937, 2011; placental ASM, HMU-PC fluorogenic substrate, 60 min; Potency, µM (series often up to 57.5 µM), for the others: at the top dose activity change, negative = inhibition, hits mostly inhibitors; 340,000 compounds, 0.006% hits; also: potency is read from the fitted curve at half-maximal effect
Target sequence (P17405 47-631 limits assumed): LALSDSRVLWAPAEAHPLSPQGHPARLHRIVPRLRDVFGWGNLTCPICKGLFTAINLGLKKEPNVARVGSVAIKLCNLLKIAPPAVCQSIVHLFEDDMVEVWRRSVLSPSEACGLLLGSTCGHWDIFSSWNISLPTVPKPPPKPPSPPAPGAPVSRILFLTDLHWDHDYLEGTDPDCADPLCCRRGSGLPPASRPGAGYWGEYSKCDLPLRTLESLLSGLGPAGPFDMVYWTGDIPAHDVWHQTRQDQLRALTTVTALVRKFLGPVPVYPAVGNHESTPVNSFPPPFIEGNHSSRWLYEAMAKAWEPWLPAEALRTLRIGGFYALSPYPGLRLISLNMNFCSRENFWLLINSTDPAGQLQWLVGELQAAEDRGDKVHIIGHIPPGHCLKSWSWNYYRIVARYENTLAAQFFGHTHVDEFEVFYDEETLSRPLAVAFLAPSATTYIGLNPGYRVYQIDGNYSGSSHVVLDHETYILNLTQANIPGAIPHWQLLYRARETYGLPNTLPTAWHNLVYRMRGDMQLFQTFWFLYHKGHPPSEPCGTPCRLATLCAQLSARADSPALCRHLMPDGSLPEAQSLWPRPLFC
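Human placenta-derived ASM preincubated with compound 10 min at room temperature, then reacted with 9 uM (final) fluorogenic HMU-PC substrate for 60 min at 37 C. Stop solution raises pH to 10; fluorescence read at Ex 386/Em 447 nm.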
Giardia killer: Small Molecules that selectively kill Giardia lamblia: qHTS; Giardia lamblia trophozoite viability; activity change, % at 7.66 µM, hits read low; 340,000 compounds, 0.15% hits; in the data active = activity change below about -80%; inconclusive = between about -30% and that limit;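 also: parasites exposed to compound for two days anaerobically before the ATP read; % is scaled to controls: 0 for no effect and ±100 for the full control effect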
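Killing of trophozoites was scored by loss of ATP luminescence after a 48 hrs anaerobic exposure to compounds at 37 deg C, using 100 cells per well.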
MCF10A rerep: A quantitative high throughput screen for small molecules that induce DNA re-replication in MCF 10a normal breast cells; 350,000 compounds, 2.9% hits; Potency, µM (doses to about 46.1 µM), for inactives: top-dose activity, positive = re-replication, most hits filed as activators; MCF 10A DNA re-replication, Hoechst nuclear intensity, 48 h; also: potency is read from the fitted curve at half-maximal effect; % of control where 0% means no effect; nearly all actives have a fitted effect of over 50% in size
* marks the source's active call; other numbers are inactive results; i = inactive; ? = inconclusive; nt = no result given; ! = a repeat was not active; [ ] = remark or other dose. A selection: hits, their analogues and other compounds. The true share with any hit is near 6.9%. Unless noted, calls follow the shape of the dose curve; as a rule, active = well fitted curve in the direction sought with a large enough effect; inconclusive = small, poorly fitted or top-dose-only effect, or another doubt; inactive = no such curve, though single readings can be large; an effect the other way counts as inactive or inconclusive.

SMILES	SW480 rereplic	KB-3-1 cytotox	KB-V1 cytotox	ASM inhibitor	Giardia killer	MCF10A rerep
O=C(/C=C/c1ccc(S(=O)(=O)N2CCOCC2)cc1)NC(=S)Nc1ccc(Cl)cc1Cl	?	i	i	-9%	2	16µM*
Cc1cc(/C=N/NC(=O)c2ccc(CN3CCOCC3)cc2)c(C)n1-c1ccccc1	4%	i	16µM*	-1%	7	25%
COc1ccc(CCN(C(=O)C(F)(F)F)C(C(=O)NC2CCCCC2)c2ccc(C)s2)cc1OC (centres undefined)	11%	i	i	-3%	-2	2%
CSc1ccc(CCNC(=O)CCc2nnc3ccc(N4CCC5(CC4)OCCO5)nn23)cc1	21%	i	i	5%	17	?
O=C(Nc1nnc2n1CCS2)c1cc(C(F)(F)F)cc(C(F)(F)F)c1	nt	i	?	nt	nt	nt
Cc1cc(=O)oc2cc(OCC(=O)NCCc3c[nH]c4ccc(F)cc34)ccc12	13µM*	i	?	-3%	?	14%
COc1cccc(NC(=O)CN(C)C(=O)Cc2ccc3c(c2)CCC3)c1	-4%	i	15µM*	-3%	15	2%
COc1ccc(NC(=O)COC(=O)c2cc(OC)c(OC)cc2NC(=O)c2ccco2)cc1OC	10µM*	i	i	0%	5	?
COc1cccc(OCCn2cc(C=O)c3ccccc32)c1	3%	i	i	-2%	-2	7%
CCn1cc(S(=O)(=O)NCCc2ccccc2OC)cn1	8%	i	i	2%	-6	-14%
CCOC(=O)c1cccc(-n2cccc2/C=C2\NC(=O)N(CC(=O)O)C2=O)c1	-4%	i	i	14%	-9	?
Cc1nc([N+](=O)[O-])c(Br)n1Cc1ccccc1	28%	?	?	0%	-5	?
CCCOC(=O)c1[nH]c2c(c1C)C(=O)CC(c1ccc(OC)c(OC)c1)C2 (centres undefined)	0%	i	?	4%	6	0%
O=C1c2ccccc2C(=O)N1CCc1c[nH]c2ccc(O)cc12	3.7µM*	i	?	1%	2	-2%
CCOC(=O)c1cc2c(=O)n3ccccc3nc2n(CCOC)c1=NC(=O)c1c(-c2ccccc2Cl)noc1C	nt	i	i	nt	nt	nt
CCCn1c(/C=C/c2ccccc2)nc2ccccc21	?	i	i	177%	-8	23µM*
COc1cc(/C=C(\C#N)c2ccccn2)ccc1OCc1ccccc1Cl	-2%	i	10µM*	21%	15	?
COCCNC(=O)/C(C#N)=C/c1cccc(/C=C(\C#N)C(=O)NCCOC)c1	?	?	i	1%	5	21µM*
COc1ccc(Cl)cc1Cn1c(C)c(C(=O)NCc2cccc(Cl)c2)sc1=O	nt	i	15µM*	nt	nt	nt
CN(C)c1ccc(/C=C/c2ccnc3c(Cl)ccc(Cl)c23)cc1	nt	i	i	nt	nt	nt
COC1C=CO[C@@]2(C)Oc3c(C)c(O)c4c(O)c(c5c(nc6cc(C)ccn65)c4c3C2=O)NC(=O)/C(C)=C\C=CC(C)C(O)[C@@H](C)C(O)C(C)[C@@H](OC(C)=O)C1C (some centres undefined)	?	nt	nt	nt	nt	0%
Oc1ccccc1C1C=C(c2ccc3c(c2)OCO3)NC(c2cccc(Cl)c2)N1 (centres undefined)	nt	i	i	nt	-4	nt
O=C(CSc1nnnn1-c1ccc2c(c1)OCO2)NCc1ccccc1	16µM*	7.3µM*	12µM*	-2%	-12	26%
COCCNC(=S)Nc1ccc2nc(N3CCOCC3)cc(C)c2c1	-2%	i	i	110%	4	-8%
CCCS(=O)(=O)NCCc1cc2c(OC)ccc(OC)c2[nH]c1=O	-5%	i	?	-2%	4	-7%
SMILES	SW480 rereplic	KB-3-1 cytotox	KB-V1 cytotox	ASM inhibitor	Giardia killer	MCF10A rerep
CC(C)(C)NC(=O)CN(Cc1cccs1)C(=O)c1csnn1	-12%	i	i	2%	-3	1%
COc1ccc2[nH]c(=O)c(C(c3nnnn3C(C)(C)C)N(Cc3ccco3)CC3CCCO3)cc2c1 (centres undefined)	7.3µM*	i	i	37%	29	25%
C=CCn1c(C)cc(C(=O)CSc2nnc(NCc3ccccc3)s2)c1C	?	13µM*	10µM*	-3%	-17	3.7µM*
CN(Cc1ccc(F)cc1)C(=O)C(Cc1ccccc1)NC(=O)c1ccccc1 (centres undefined)	-95%	i	10µM*	3%	-2	-17%
COC(=O)c1ccc(N2CCC(C)CC2)c(N)c1	?	i	?	15%	-6	21µM*
COc1cc(OC)c(NC(=O)Cn2c(=O)oc3cc(S(=O)(=O)N4CCCC4)ccc32)cc1Cl	nt	i	i	nt	nt	nt
Cc1ccc(Cl)cc1N1CCN(C(=O)c2cc3c(=O)n(C)c4ccccc4c3n2C)CC1	-6%	?	2.6µM*	-22%	-4	-4%
COc1ccc(OC)c(Nc2c3ccccc3nc3ccccc23)c1	21µM*	12µM*	21µM*	44%	4	21µM*
CC1CCc2[nH]c3ccc(C(=O)O)cc3c2C1 (centres undefined)	?	i	?	0%	8	-2%
O=C(Cn1c(=O)n(Cc2ccco2)c(=O)c2sc3ccccc3c21)Nc1ccccc1C(F)(F)F	nt	i	i	nt	nt	nt
Cc1cc(NCCCCCCCNc2cc(C)nc3cc([N+](=O)[O-])ccc23)c2ccc([N+](=O)[O-])cc2n1	?	?	21µM*	-5%	3	3.7µM*
O=C(Cn1cncn1)NCc1cccc(OC(F)F)c1	1%	i	i	5%	-7	10%
CN(Cc1ccccc1)Cc1c(O)ccc2c(=O)c(-c3ccccc3)c(C(F)(F)F)oc12	nt	i	i	nt	nt	nt
CC(=O)Nc1ccc(NC(=O)CCn2c(=S)oc3ccccc32)cc1	1%	?	?	-2%	17	23%
O=C(O)CN(CCN(CC(=O)O)CC(=O)O)CCN(CC(=O)O)CC(=O)O	24µM*!	nt	nt	nt	nt	-8%[0.169 µM]
O=C(Nc1cccc(-n2cccn2)c1)C1CCCN(Cc2cc3ccccc3[nH]2)C1 (centres undefined)	?	i	i	5%	-11	21µM*
